Data reported in PubChem BioAssay AID1159580 (chemical genetic matrix, 2015).
Several values for one entry are separate records, joined by “and”; a condition that tells them apart may be missing. Equal entries are not always repeated. Screen size: about 5,500 compounds; about 2,000 (36%) were called active. Another 18% or so got no clear call; they are omitted. Rule as the data show it: active = normalized growth mostly below about 0.91 (no sharp cut-off); inconclusive = no clear call, values can overlap the other calls; inactive = mostly above about 0.92. The list shows a part of the results.

Experiment: chemical genetic growth profiling, strain panel (AID 1159580);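 also: tested at 20 µM; growth read once vehicle control cultures reached saturation at 30 °C; 1 = growth at the plate median or of vehicle wells; lower values mean less growth of the strain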
Conditions: S. cerevisiae deletion strains, growth OD

Measured: normalized growth

CC(N)(Cc1ccc(O)cc1)C(=O)O (stereo not drawn)
inactive: locus YAL013W, strain DEP1, active compounds read low 1.03 | locus YAL040C, strain CLN3, active compounds read low 0.969 and 1.01 | locus YCL061C, strain MRC1 (second series), active compounds read low 0.991 and 1.01 | locus YDR150W, strain NUM1, active compounds read low 1 | locus YDR363W, strain ESC2, active compounds read low 1 and 1.03 | locus YER002W, strain NOP16, active compounds read low 0.984 and 1 | locus YGR078C, strain PAC10, active compounds read low 1.02 | locus YGR229C, strain SMI1, active compounds read low 1.03 | locus YJR075W, strain HOC1, active compounds read low 1.02 | locus YMR263W, strain SAP30, active compounds read low 1.01 | locus YNL128W, strain TEP1, active compounds read low 0.984 | locus YNL153C, strain GIM3, active compounds read low 0.998 and 1.02 | locus YNL175C, strain NOP13, active compounds read low 0.97 and 1.01 | locus YNL197C, strain WHI3, active compounds read low 0.975 and 0.984 | locus YNL224C, strain SQS1, active compounds read low 1.01 and 1 | locus YNL322C, strain KRE1, active compounds read low 1.03 | locus YOR083W, strain WHI5 (second series), active compounds read low 0.974 and 1 | locus YPL055C, strain LGE1, active compounds read low 1.01 and 1.02
